Assay results published in PubChem BioAssay (Tox21).
Results filed as inconclusive are left out. A call without a number means that no potency is given here. Active and inactive are the calls of the source. Calls come from the whole dose curve.

Biological target: Muscarinic acetylcholine receptor M1 (Homo sapiens) (UniProt P11229)
Assay: Cholinergic receptor muscarinic 1 (CHRM1) small molecule antagonists, cell-based qHTS assay (AID 1963588); note: nearly all actives have a fitted effect of over 40% in size
Details: CHRM1-CHO antagonist mode, calcium flux fluorescence; series mostly up to 61.5 µM; activity, negative = inhibition: at the top concentration
Text: National Center for Advancing Translational Sciences [NCATS]
Division of Preclinical Innovation [DPI]
U.S. Environmental Protection Agency [EPA]
National Institutes of Environmental Health Sciences [NIEHS]
National Toxicology Program [NTP]
U.S. Food and Drug Administration [FDA]
The CHRM1 is a muscarinic receptor. This receptor plays a crucial role in learning and memory processes and has long been identified as a promising therapeutic target for the improvement of cognitive decline in Alzheimer's disease (AD). The CHRM1-CHO cell line stably expressing human muscarinic acetylcholine receptor M1 (CHRM1) can be used for screening agonists and antagonists of interactions between CHRM1 and its ligands. The CHRM1-CHO Calcium Flux Assay is a homogeneous fluorescence-based assay for detecting the intracellular calcium level using FDSS kinetic plate reader system.
Tox21 Assay Protocol Summary:
CHRM1-CHO cells were dispensed at 1000 cells/3uL/well in 1536-well black-clear bottom plates using a Multidrop Dispenser. After the assay plates were incubated at a 37 C/5% CO2 incubator for 18 h, 3 uL of Dye Loading Buffer was transferred to the assay plate by a Flying Reagent Dispenser. The assay plates were incubated at 37 C for 1h. For antagonist mode, 23 nL of compounds dissolved in DMSO, positive controls or DMSO only was transferred to the assay plate by a pin tool. After 5 min incubation at room temperature, 1.5 uL of acetylcholine at 50nM was added to each well. The fluorescence intensity in the plates was measured using FDSS 7000EX kinetic plate reader for 3 min at 1 sec intervals. Each test compound was measured at 15 concentrations in three independent runs.
Potency is the fitted concentration of half-maximal effect.

Muscarinic acetylcholine receptor M1 (Homo sapiens), sequence (P11229 whole entry, looked up): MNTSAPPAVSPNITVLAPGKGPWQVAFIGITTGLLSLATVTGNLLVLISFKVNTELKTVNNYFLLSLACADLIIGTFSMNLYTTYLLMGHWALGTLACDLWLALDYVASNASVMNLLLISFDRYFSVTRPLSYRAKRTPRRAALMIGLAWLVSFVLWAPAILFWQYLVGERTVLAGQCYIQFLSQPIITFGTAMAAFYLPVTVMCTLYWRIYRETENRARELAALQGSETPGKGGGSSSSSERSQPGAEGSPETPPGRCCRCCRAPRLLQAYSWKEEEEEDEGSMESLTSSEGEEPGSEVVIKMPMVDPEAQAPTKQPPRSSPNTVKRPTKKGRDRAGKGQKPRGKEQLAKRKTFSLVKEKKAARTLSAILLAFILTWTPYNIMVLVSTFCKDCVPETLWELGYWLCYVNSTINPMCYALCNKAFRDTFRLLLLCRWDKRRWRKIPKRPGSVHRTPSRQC

SMILES | Potency | activity, negative = inhibition
O=C(NC(=O)c1c(F)cccc1F)Nc1ccc(Cl)cc1 | inactive | 
Cc1ccc2cc(C)ccc2c1 |  | 9.37% (inactive)
CC(C)c1ccc(O)cc1 |  | 4.29% (inactive)
Cn1cc[n+](C)c1 (tested in a mixture with another compound) |  | 4.28% (inactive)
Cc1cccc(N)c1C | inactive | 
CCCCCCCCOC(=O)c1ccc(C(=O)OCCCCCCCC)c(C(=O)OCCCCCCCC)c1 |  | -2.63% (inactive)
ClC1=C(Cl)[C@]2(Cl)[C@@H]3[C@@H](Cl)[C@@H](Cl)C[C@@H]3[C@@]1(Cl)C2(Cl)Cl |  | -6.4% (inactive)
Oc1c(Br)cc(Br)cc1Br | inactive | 
CCCCCCCCCCCCCCCCCC(=O)O | inactive | 
Clc1nc(Cl)nc(Nc2ccccc2Cl)n1 |  | -3.99% (inactive)
COc1cc(-c2ccc(N)c(OC)c2)ccc1N | inactive | 
CCC[N+]1(C)CCCC1 | inactive | 
CC(=O)C(Cl)Cl |  | 3.64% (inactive)
Clc1ccc(C(Cl)(Cl)Cl)cn1 |  | 2.99% (inactive)
CC(=O)CC(c1ccc(Cl)cc1)c1c(O)c2ccccc2oc1=O (stereo not given) |  | 1.53% (inactive)
C=CC(C)=O |  | 28.8% (inactive)
C=C1CC[C@@]2(O)[C@H]3Cc4ccc(O)c5c4[C@@]2(CCN3CC2CC2)[C@H]1O5 |  | 2.04% [at 28.3 µM] (inactive)
COCC(=O)N(c1c(C)cccc1C)N1CCOC1=O |  | 4.44% (inactive)
O=C(Cl)C(Cl)Cl |  | 19.7% (inactive)
N#Cc1nn(-c2c(Cl)cc(C(F)(F)F)cc2Cl)c(N)c1S(=O)C(F)(F)F (stereo not given) |  | -27.6% [at 28.3 µM] (inactive)

SMILES | Potency | activity, negative = inhibition
Cc1cccc(N)c1 | inactive | 
CC(C)(O)C#N | inactive | 
O=C(NC(=O)c1c(F)cccc1F)Nc1cc(Cl)c(OC(F)(F)C(F)C(F)(F)F)cc1Cl (stereo not given) | 9.42 µM (active) | 
Clc1ccc(C(Cl)(Cl)Cl)c(Cl)c1 |  | 49.2% (inactive)
ClCC(Cl)CCl | inactive | 
COc1ccc(N)cc1N | inactive | 
Nc1ccccc1 | inactive | 
ClCCBr | inactive | 
Nc1ccc(Br)cc1 | inactive | 
O=C1c2ccccc2C(=O)N1SC(Cl)(Cl)Cl | inactive | 
CC1(C)Cc2cccc(O)c2O1 | inactive | 
C=CC(Cl)CCl (stereo not given) | inactive | 
c1ccc(P(c2ccccc2)c2ccccc2)cc1 | inactive | 
C=CC=O |  | 16.1% (inactive)
CCC(C)c1cc([N+](=O)[O-])cc([N+](=O)[O-])c1O (stereo not given) | inactive | 
CCC[N+]1(C)CCCCC1 | inactive | 
Brc1ccc(Oc2ccccc2)cc1 | inactive | 
CCCCNC(=O)n1c(NC(=O)OC)nc2ccccc21 | inactive | 
CCn1cc[n+](C)c1 | inactive | 
CCCC[n+]1cccc(C)c1 | inactive | 
